The nature of experiment [1]: qHTS for Inhibitors of the Functional Ribonucleoprotein Complex (vRNP) of Lassa (LASV) Arenavirus: LASV Primary Screen - GLuc reporter signal (AID 1347082; calls by dose curve; tested in HEK293 reporter line; note: series mostly up to about 57 µM; nearly all actives have a fitted effect of over 60% in size). (In qHTS, concentration-response curves come from the screen itself.)
Experiment [2] is described as follows: qHTS for Inhibitors of the Functional Ribonucleoprotein Complex (vRNP) of Lassa (LASV) Arenavirus: Viability assay - alamar blue signal for LASV Primary Screen (AID 1347083; calls by dose curve; tested in HEK293 reporter line; note: nearly all actives have a fitted effect of over 80% in size; note: potency is the fitted concentration of half-maximal effect).
Experiment [3] is described as follows: qHTS for Inhibitors of the Functional Ribonucleoprotein Complex (vRNP) of Lymphocytic Choriomeningitis Arenaviruses (LCMV): Viability assay - alamar blue signal for LCMV Primary Screen (AID 1347085; calls by dose curve; tested in HEK293 reporter line; note: nearly all actives have a fitted effect of over 80% in size; note: potency is the fitted concentration of half-maximal effect).
The target in experiment [4] is Nucleoprotein (Lymphocytic choriomeningitis virus (strain Armstrong)) (UniProt P09992). Briefly: qHTS for Inhibitors of the Functional Ribonucleoprotein Complex (vRNP) of Lymphocytic Choriomeningitis Arenaviruses (LCMV): LCMV Primary Screen - GLuc reporter signal (AID 1347086; calls by dose curve; note: nearly all actives have a fitted effect of over 70% in size; note: potency is the fitted concentration of half-maximal effect).
Experiment [5] is described as follows: qHTS of pediatric cancer cell lines to identify multiple opportunities for drug repurposing: Primary screen for TC32 cells (AID 1347089). Note: nearly all actives have a fitted effect of over 60% in size. Note: potency is the fitted concentration of half-maximal effect. An outline of the steps:
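TC32 cells, 500-1,000/well in growth medium, compound-treated 48 h at 37 °C; viability from CellTiter-Glo luminescence. Primary screen: MIPE 11-point (0.78 nM–46 µM final), NPC 8-point (0.59 nM–46 µM final); confirmatory at 11-point dilutions.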

Experiment [6] is described as follows: qHTS of pediatric cancer cell lines to identify multiple opportunities for drug repurposing: Primary screen for DAOY cells (AID 1347090). Note: series mostly up to about 46 µM; nearly all actives have a fitted effect of over 55% in size. In short, it runs like this: (§1)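 Cell viability, CellTiter-Glo luminescence; 500-1,000 cells/well, 8- or 11-point titration, 48 h compound exposure at 37 degrees C, 5% CO2. Controls: DMSO neutral, bortezomib 2.3 µM final as positive.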

The nature of experiment [7]: qHTS of pediatric cancer cell lines to identify multiple opportunities for drug repurposing: Primary screen for SJ-GBM2 cells (AID 1347091). Note: potency is the fitted concentration of half-maximal effect. In short, it runs like this:
as §1

Experiment [8] is described as follows: qHTS of pediatric cancer cell lines to identify multiple opportunities for drug repurposing: Primary screen for A673 cells (AID 1347092). Note: nearly all actives have a fitted effect of over 45% in size. Note: potency is the fitted concentration of half-maximal effect. An outline of the steps:
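A673 cells (500-1,000 cells/well) were treated 48 hours at 37 degrees C with compounds at 11-point (0.78 nM to 46 µM) or 8-point (0.59 nM to 46 µM) dilutions. Viability read by CellTiter-Glo luminescence; concentration-response curves fitted.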

A short description of experiment [9]: qHTS of pediatric cancer cell lines to identify multiple opportunities for drug repurposing: Primary screen for SK-N-MC cells (AID 1347093). Note: potency is the fitted concentration of half-maximal effect. In short, it runs like this: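 Metabolically active cells were quantified by ATP-dependent luminescence (CellTiter-Glo, 15 min at room temperature) following 48 h treatment. Cells had been plated at 500-1,000 per well and settled for 5 h beforehand.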

Experiment [10] in a line: qHTS of pediatric cancer cell lines to identify multiple opportunities for drug repurposing: Primary screen for BT-37 cells (AID 1347094). Note: potency is the fitted concentration of half-maximal effect. In short, it runs like this: (§2)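 Plated cells (500-1,000 per well, growth media) were allowed to settle for 5 hours, treated with compound dilutions for 48 hours, then lysed with CellTiter-Glo for 15 min at room temperature before luminescence reading.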

A short description of experiment [11]: qHTS of pediatric cancer cell lines to identify multiple opportunities for drug repurposing: Primary screen for NB-EBc1 cells (AID 1347095). Note: potency is the fitted concentration of half-maximal effect. In short, it runs like this: as §2
A short description of experiment [12]: qHTS of pediatric cancer cell lines to identify multiple opportunities for drug repurposing: Primary screen for NB1643 cells (AID 1347099). Note: nearly all actives have a fitted effect of over 50% in size. Note: potency is the fitted concentration of half-maximal effect. In short, it runs like this: as §2
Experiment [13] in a line: qHTS of pediatric cancer cell lines to identify multiple opportunities for drug repurposing: Primary screen for LAN-5 cells (AID 1347100). Note: potency is the fitted concentration of half-maximal effect. In short, it runs like this: (§3)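 Cells (500-1,000/well) rested 5 h, then received compounds for 48 h; metabolically active cells were measured by CellTiter-Glo luminescence. Final concentrations spanned up to 46 µM (MIPE, 11-point) or 0.59 nM-46 µM (NPC, 8-point) in primary screens, 11-point in follow-ups.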

Experiment [14] can be described thus: qHTS of pediatric cancer cell lines to identify multiple opportunities for drug repurposing: Primary screen for BT-12 cells (AID 1347101). Note: nearly all actives have a fitted effect of over 25% in size. In short, it runs like this:
as §3

Experiment [15] can be described thus: qHTS of pediatric cancer cell lines to identify multiple opportunities for drug repurposing: Primary screen for Rh18 cells (AID 1347102). Note: nearly all actives have a fitted effect of over 65% in size. In short, it runs like this:
as §3

Experiment [16] can be described thus: qHTS of pediatric cancer cell lines to identify multiple opportunities for drug repurposing: Primary screen for OHS-50 cells (AID 1347103). Note: nearly all actives have a fitted effect of over 40% in size. Note: potency is the fitted concentration of half-maximal effect. An outline of the steps: as §3
Experiment [17] can be described thus: qHTS of pediatric cancer cell lines to identify multiple opportunities for drug repurposing: Primary screen for Saos-2 cells (AID 1347097). Note: nearly all actives have a fitted effect of over 40% in size. Note: potency is the fitted concentration of half-maximal effect. An outline of the steps:
as §2

Experiment [18] in a line: qHTS of pediatric cancer cell lines to identify multiple opportunities for drug repurposing: Primary screen for U-2 OS cells (AID 1347096). Note: nearly all actives have a fitted effect of over 50% in size. An outline of the steps: as §3
Experiment [19] in a line: qHTS of pediatric cancer cell lines to identify multiple opportunities for drug repurposing: Primary screen for SK-N-SH cells (AID 1347098). Note: nearly all actives have a fitted effect of over 65% in size. Note: potency is the fitted concentration of half-maximal effect. An outline of the steps:
as §3

Each structure is given as a SMILES string. Records with an inconclusive call do not appear. Active and inactive are the calls of the source. Unless noted, calls come from the whole dose curve; as a rule, active = well fitted curve in the direction sought with a large enough effect; inconclusive = small, poorly fitted or top-dose-only effect, or another doubt; inactive = no such curve, though single readings can be large; an effect the other way counts as inactive or inconclusive.

These results are taken from PubChem BioAssay (NCATS).

Sequence of Nucleoprotein (Lymphocytic choriomeningitis virus (strain Armstrong)) (P09992 whole entry, looked up): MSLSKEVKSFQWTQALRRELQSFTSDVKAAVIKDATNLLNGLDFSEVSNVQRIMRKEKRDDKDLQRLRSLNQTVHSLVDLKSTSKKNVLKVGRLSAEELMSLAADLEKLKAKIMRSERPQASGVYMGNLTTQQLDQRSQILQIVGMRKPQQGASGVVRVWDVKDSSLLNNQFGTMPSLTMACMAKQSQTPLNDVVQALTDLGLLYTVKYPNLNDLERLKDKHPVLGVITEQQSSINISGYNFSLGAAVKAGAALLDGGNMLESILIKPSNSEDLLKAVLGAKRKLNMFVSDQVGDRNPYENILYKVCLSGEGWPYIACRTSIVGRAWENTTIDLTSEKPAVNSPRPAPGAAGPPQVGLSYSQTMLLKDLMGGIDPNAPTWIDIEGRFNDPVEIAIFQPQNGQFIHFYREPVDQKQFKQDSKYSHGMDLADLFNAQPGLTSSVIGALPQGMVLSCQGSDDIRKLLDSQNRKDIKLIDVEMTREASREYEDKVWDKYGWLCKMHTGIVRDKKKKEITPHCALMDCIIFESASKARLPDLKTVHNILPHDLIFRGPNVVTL

For the compound `CCCCC(CC)COC(=O)c1ccccc1C(=O)OCC(CC)CCCC` (centres undefined), the Potency result in experiment [1], in experiment [2], in experiment [3], in [4], in [5] and in experiment [6] was “inactive” in each case. Further, the Potency result in [7], in experiment [8], in experiment [9], in [10], in [11] and in experiment [12] was “inactive” each time. For the same compound, the Potency entry in experiment [13], in [14], in experiment [15] and in experiment [16] was “inactive” in each case.
`CCN1C[C@]2(OC(=O)c3ccccc3NC(C)=O)CC[C@H](OC)[C@@]34[C@H]5CC6[C@@H](OC)C[C@](O)(C(C[C@@H]23)[C@@H]14)[C@@]5(O)[C@@H]6OC`: the Potency result in experiment [1], in [2], in experiment [3], in [4], in experiment [5] and in experiment [6] was “inactive” each time. In addition, the Potency entry in experiment [7], in [8], in [10], in [11], in experiment [17] and in [13] was “inactive” in each case. Further, the Potency result in [14], in experiment [15] and in experiment [16] was “inactive” in each case.
As for `C1=C2CCCN[C@H]2[C@@H]2C[C@H]1[C@@H]1CCCCN1C2`, the Potency result in [1], in experiment [2], in [3], in experiment [4], in [5] and in experiment [6] was “inactive” in each case. The Potency entry in [7], in experiment [10], in [11], in [18], in experiment [17] and in experiment [19] was “inactive” in each case. The Potency entry in experiment [13], in [14], in experiment [15] and in experiment [16] was “inactive” each time.
For `CCC(=O)OC1CCC2C3CCC4=CC(=O)CC[C@@]4(C)C3CC[C@]12C` (some centres undefined), the Potency result in experiment [1], in experiment [2], in experiment [3], in experiment [4], in experiment [5] and in experiment [6] was “inactive” throughout. Besides, the Potency result in [7], in experiment [10], in experiment [11], in experiment [17], in [19] and in [12] was “inactive” throughout. Also, the Potency entry in experiment [13], in experiment [14] and in experiment [15] was “inactive” each time. The Potency in experiment [9] is 9.35 µM (active).
With `CCCN1CCO[C@@H]2c3cc(O)ccc3OC[C@@H]21`, the Potency result in [1], in [2], in experiment [3], in experiment [4], in [5] and in experiment [6] was “inactive” throughout. Moreover, the Potency entry in experiment [18], in [17], in experiment [15] and in experiment [16] was “inactive” throughout. Moreover, the Potency was 21.7 µM (active) in [10], 16.6 µM (active) in [11], 21.5 µM (active) in experiment [19] and 14.8 µM (active) in experiment [13].
For the compound `COc1cc([C@@H]2c3cc4c(cc3[C@@H](O)C3COC(=O)C32)OCO4)cc(OC)c1O` (some centres undefined), the Potency entry in [1], in experiment [18] and in [15] was “inactive” throughout. In addition, the Potency in [2] is 0.0863 µM (active); in [3], 0.172 µM (active); in experiment [4], 0.153 µM (active); in experiment [5] it was 0.37 µM (active); in [7], 0.0148 µM (active); in experiment [8] it was 0.0372 µM (active). Further, the Potency is 0.0469 µM (active) in experiment [9]; 0.0066 µM (active) in [11]; 0.0209 µM (active) in experiment [17]; 6.62 µM (active) in [12]; 0.0132 µM (active) in [13]; 0.0343 µM (active) in experiment [16].
With `CN1CCN(c2ccc([N+](=O)[O-])c3no[n+]([O-])c23)CC1`, the Potency entry in experiment [1], in experiment [2], in experiment [3], in experiment [4], in experiment [5] and in experiment [18] was “inactive” in each case. In experiment [19], the Potency result is “inactive”. Besides, the Potency in experiment [7] is 23.5 µM (active); in experiment [8], 23.5 µM (active); in experiment [9], 18.7 µM (active); in [17], 26.4 µM (active); in [16], 34.3 µM (active).
In the case of `O=[N+]([O-])c1ncc[nH]1`, the Potency entry in experiment [1], in experiment [2], in experiment [3], in [4], in experiment [5] and in experiment [7] was “inactive” each time. Moreover, the Potency result in [8], in [9], in experiment [10], in experiment [11], in [17] and in [19] was “inactive” in each case. In addition, the Potency entry in experiment [13], in experiment [15] and in experiment [16] was “inactive” in each case.
`CC(C)(N)C(=O)N[C@H](COCc1ccccc1)C(=O)N1CCC2(CC1)CN(S(C)(=O)=O)c1ccccc12`: the Potency entry in experiment [1], in [3] and in [4] was “inactive” in each case.
As to `CC(C)Oc1cc(Nc2nc(N[C@@H](C)c3ccc(F)cn3)ncc2Cl)[nH]n1`, the Potency result in experiment [1], in [3] and in experiment [4] was “inactive” in each case.
Take `O=C(C1CC1)N1CC[C@@H](Cn2c(-c3ccc(-c4ccc5occc5c4)cc3)nc3cnccc32)C1`: the Potency entry in [1] is “inactive”. The Potency in experiment [3] is 10.9 µM (active).
Consider `C[C@](O)(COc1ccc(C#N)cc1)C(=O)Nc1ccc(C#N)c(C(F)(F)F)c1`, for which the Potency result in [1], in [5], in experiment [18] and in experiment [15] was “inactive” in each case. Moreover, the Potency in [2] was 38.5 µM (active); in experiment [12], 23.5 µM (active); in experiment [16], 27.3 µM (active).
`Cc1cccc(-c2[nH]ncc2-c2ccc3ncccc3n2)n1`: the Potency entry in experiment [1], in experiment [3] and in experiment [4] was “inactive” each time.
For `COc1ccc2c(c1)[C@]13CCCCC1C(C2)N(C)CC3` (some centres undefined), the Potency entry in experiment [1], in experiment [3], in experiment [4], in [5], in [6] and in [7] was “inactive” each time. Further, the Potency result in [8], in experiment [10], in experiment [11], in experiment [13], in experiment [14] and in experiment [15] was “inactive” in each case.
